116 compounds from PubChem BioAssay AID2253 (Southern Research Specialized Biocontainment Screening …, 2010) can be followed below.

The structures appear in SMILES notation. About 1,300 (59%) of roughly 2,200 compounds were called active. No rule for the calls is given here. The set was probably picked from earlier hits. Only a sample is shown. Entries with a potency or affinity are not part of this list.

The assay in a line: human monocytic cell viability reduction – S. typhimurium screen hits, cytotoxicity control for Salmonella PhoP regulon inhibitors, dose response (AID 2253). Particulars: THP-1 viability, CellTiter-Glo luminescence, 72 h; series mostly up to 50 µM.
Consider `Brc1ccc(NC2=Nc3ccccc3CC2)cc1`, for which the call was inactive.

As to `COc1cc(C2NC(=O)NC(c3ccccc3)=C2C(C)=O)ccc1OCC(=O)O` (stereo unspecified), the compound was called inactive.

With `COc1ccc(S(=O)(=O)n2nc(OC(=O)c3cccs3)cc2N)cc1`, the compound was called inactive.

As for `Nc1cc(N)nc(SCC(=O)Nc2ccc3c(c2)OCCCO3)n1`, the outcome was inactive.

On to `Cc1ccc2cc(C(=O)O)c(C)nc2c1`, for which the compound was classed as inactive.

Turning to `O=C(NCc1cccnc1)c1ccc(Cl)cc1[N+](=O)[O-]`, the outcome was inactive.

`Cc1cc([N+](=O)[O-])cc2ncccc12`: the compound was classed as inactive.

Turning to `CCOc1cc(C2C(C(=O)OC)=C(C)N=C3SCCC(=O)N32)ccc1OC(C)=O` (stereo unspecified), the outcome was inactive.

For the compound `COc1ccc(Oc2coc3cc(OC(=O)c4cccs4)ccc3c2=O)cc1`, the result was inactive.

As to `Cc1cc(C)nc(N(C#N)C(C)C(=O)N(C)C)n1` (stereo unspecified), the call was inactive.

On to `O=C(NC(=Nc1ccccc1)N1CCOCC1)Nc1ccccc1`, for which the compound was called inactive.

On to `Cc1cccnc1N(C(=O)Nc1ccccc1)C1=NCC(C)(C)S1`, for which the result was inactive.

Take `OC(COCc1cccs1)CN1CCN(c2ccccn2)CC1` (stereo unspecified): the compound was classed as inactive.

On to `CCCCOC(=O)CCNc1n[nH]c(=O)[nH]c1=O`, for which the call was inactive.

As to `Clc1ccc(CNCc2cccs2)cc1Cl`, the result was inactive.

In the case of `O=C(Cc1cn2ccsc2n1)Nc1ccccc1Oc1ccccc1`, the outcome was inactive.

For `Cc1ccc(S(=O)(=O)NCCC(=O)OCn2nnc3ccccc3c2=O)cc1`, the outcome was inactive.

With `CN(C(=O)/C=C/c1ccccc1)C1CCS(=O)(=O)C1` (stereo unspecified), the result was inactive.

Consider `CNC(=O)c1ccc(-c2ccc(F)cc2)s1`, for which the compound was called inactive.

Consider `CCCSc1nc(N2CCCC2)c2c(c1C#N)CC(C)(C)OC2`, for which the compound was called inactive.

Regarding `C=CCNC(=O)c1ccc(N(C)S(=O)(=O)c2ccc(OC)cc2)cc1`, the compound was classed as inactive.

Take `CC1CN(C(=O)CCc2ccccc2)C(C)CN1C(=O)CCc1ccccc1` (stereo unspecified): the result was inactive.

With `O=C(c1ccc(Cl)cc1Cl)C1(n2cncn2)Oc2ccccc2C1O` (stereo unspecified), the compound was called inactive.

On to `Cc1ccc(C(=O)NCc2ccc(Cl)cc2)o1`, for which the compound was classed as inactive.

Consider `O=[N+]([O-])c1ccc(-c2ccn[nH]2)o1`, for which the result was inactive.

Turning to `CN(c1ccccc1)S(=O)(=O)c1ccc(C(=O)Nc2nnc(-c3ccc(F)cc3)o2)cc1`, the outcome was inactive.

As for `COc1cccc(OC)c1C(=O)NC(=S)Nc1cc(-c2nc3ccccc3[nH]2)ccc1Cl`, the result was inactive.

Turning to `COC(=O)c1c(C(=O)OC)c(-c2cccc(C)c2)n2c1CS(=O)(=O)C2`, the call was inactive.

Consider `CCn1cc(C(C)(C)C)c(C#N)c1NC(C)=O`, for which the call was inactive.

`O=C(Cn1cnc2scc(-c3ccccc3)c2c1=O)N1CCOCC1`: the compound was called inactive.

For the compound `C=CC1=C(C(=O)O)N2C(=O)[C@@H](NC(=O)/C(=N/OCC(=O)O)c3csc(N)n3)[C@H]2SC1`, the call was inactive.

As to `CC(C)(C)c1n[nH]c(=S)n(/N=C/c2cccs2)c1=O`, the compound was called inactive.

With `Cc1ccsc1/C=N/NC(=O)Cn1cnc2ccccc21`, the compound was classed as inactive.

Regarding `C=CCSC1=Nc2sccc2C2=NC(=O)CN12`, the result was inactive.

`NC(=O)c1oc2ccccc2c1NC(=O)CN1CCCCC1`: the compound was called inactive.

As to `O=C(CN1CCCCC1)Nc1cccc2c1OCO2`, the call was inactive.

As to `O=c1[nH]c2cc3c(cc2cc1CN(CCc1ccccc1)Cc1nnnn1CC1CCCO1)OCO3` (stereo unspecified), the compound was called inactive.

For the compound `CC(C)CNC(=S)NC1CCCC1`, the outcome was inactive.

For `Cc1cc([N+](=O)[O-])ccc1NC(=O)Cc1ccc(F)cc1`, the compound was called inactive.

As to `Cn1c(SCC(=O)NC(=O)c2cccc([N+](=O)[O-])c2)nnc1-c1ccc(F)cc1`, the outcome was inactive.

As to `CN(C)CCNC(=O)c1ccc(COCC(F)(F)F)cc1`, the outcome was inactive.

On to `O=C(CN1CCC(NC(=O)c2cccc(F)c2)CC1)NCc1ccccc1F`, for which the compound was classed as inactive.

For `COc1ccc(/C=C/C(=O)O)cc1COc1cccc(C)c1`, the call was inactive.

Turning to `O=C(NCC(=O)N(c1cccnc1)C(C(=O)NCc1ccco1)c1ccccc1)c1ccco1` (stereo unspecified), the call was inactive.

In the case of `COC(=O)c1ccccc1NC(=O)CS(=O)(=O)Cc1nc(-c2ccc(C)cc2)oc1C`, the call was inactive.

With `COc1ccc(-c2nnn(CC(=O)N(Cc3ccco3)C(C(=O)NCC3CCCO3)c3ccco3)n2)cc1` (stereo unspecified), the result was inactive.

Consider `CSCC[C@H](NC(=O)Nc1ccc(C)cc1)C(=O)O`, for which the compound was called inactive.

Consider `C=C(C)C1Cc2cc3ccc(=O)oc3cc2O1` (stereo unspecified), for which the call was inactive.

`CCOC(=O)N1CCC(NC(=O)CCC(=O)c2ccccc2)CC1`: the call was inactive.

As to `COc1ccc(-c2nnc(SCCC(=O)O)n2-c2ccccc2)cc1`, the result was inactive.

Consider `Cc1cccnc1NC(=O)CCCN1C(=O)c2ccccc2C1=O`, for which the outcome was inactive.

Take `Cc1cccc(C)c1NC(=O)CSc1nnc(NC(=O)CN2CCOCC2)s1`: the compound was called inactive.

Consider `CCCOc1ccc(C(=O)NC(=S)N2CCN(c3cc4c(cc3F)c(=O)c(C(=O)O)cn4CC)CC2)cc1`, for which the compound was classed as inactive.

On to `Nc1nnc(Sc2ccc(Cl)cc2[N+](=O)[O-])s1`, for which the outcome was inactive.

On to `c1ccc2oc(SCc3cn4ccccc4n3)nc2c1`, for which the call was inactive.

`NC(=O)c1cnn(Cc2ccc(Cl)cc2)c1N`: the outcome was inactive.

With `CC(=O)Cn1cnc2sc(-c3ccccc3)cc2c1=O`, the outcome was inactive.

Consider `Nc1ccc(S(=O)(=O)Nc2ccc(Cl)nn2)cc1`, for which the compound was classed as inactive.

As for `Cc1nc2cc(NC(=O)N3CCN(c4ccccn4)CC3)ccc2o1`, the compound was called inactive.

Regarding `Cc1ccc(C(=O)C2COC(=O)C2)cc1` (stereo unspecified), the compound was called inactive.

For the compound `COc1cccc(NC(=O)CNC(=O)c2cccs2)c1`, the result was inactive.

On to `Cc1cc2nn(-c3ccccc3)nc2cc1NC(=O)c1cccs1`, for which the result was inactive.

Take `O=S(=O)(c1ccc(S(=O)(=O)N2CCN(C/C=C/c3ccccc3)CC2)cc1)N1CCCC1`: the call was inactive.

As for `COCCNC(=O)CSCc1c(F)cccc1Cl`, the result was inactive.

In the case of `Cc1nc2c(Cl)cccc2c2c1CC(CBr)O2` (stereo unspecified), the compound was classed as inactive.

As for `CN(C)CCNc1nc(-c2ccccc2)nnc1C(F)(F)F`, the compound was classed as inactive.

For the compound `Cc1cccc(C=Nc2ccc3c(c2)oc2ccccc23)c1O`, the result was inactive.

On to `CCNC(=S)NNC(=O)c1ccc(OC(F)F)cc1`, for which the compound was classed as inactive.

For the compound `Nc1nc(C2CCCCC2)cs1`, the call was inactive.

For `COc1ccc(C2=Nc3cccc4cccc(c34)N2)cc1`, the outcome was inactive.

Regarding `O=S(=O)(NC1=NCCCCC1)c1cccs1`, the call was inactive.

Turning to `C=CCOc1ccc(CNc2nn[nH]n2)cc1`, the outcome was inactive.

On to `OCCN(Cc1ccccc1)Cc1ccc(Cl)cc1`, for which the compound was classed as inactive.

Regarding `CN(C)S(=O)(=O)Nc1ccc(C(=O)O)cc1`, the outcome was inactive.

Turning to `CC1CC(C)CN(CCCNC(=O)C2CCC(=O)N2C2CCCC2)C1` (stereo unspecified), the call was inactive.

`CCOCC(=O)Nc1ccc(F)c(F)c1`: the compound was classed as inactive.

Regarding `O=C(Cn1ncc2c(=O)oc3ccccc3c21)N1CCN(c2ccccn2)CC1`, the compound was classed as inactive.

With `Cc1ccccc1C(=O)N(C)Cc1ccccc1`, the compound was called inactive.

Regarding `CCOC(=O)c1ccc(N2CCN(c3ccc(F)cc3)CC2)c(NC(=O)Nc2cccc(OC)c2)c1`, the compound was classed as inactive.

For `Cc1ccc2occ(/C=N/O)c(=O)c2c1`, the compound was called inactive.

In the case of `O=C(O)C1CCCN1S(=O)(=O)c1ccc2[nH]c(=O)c(=O)[nH]c2c1` (stereo unspecified), the compound was classed as inactive.

For the compound `O=C(CSc1nnc2n(C3CCCCC3)c(=O)c3ccccc3n12)OC1CCCCC1`, the call was inactive.

Take `Cc1ccc(C(=O)NCC(=O)NCC(=O)OCC(=O)c2ccc([N+](=O)[O-])cc2)cc1`: the outcome was inactive.

Regarding `Cc1ccc(S(=O)(=O)NC2=NCN(CCOC(=O)c3ccc([N+](=O)[O-])cc3)CN2)cc1`, the call was inactive.

As to `Nc1ncncc1-c1ccc(Cl)cc1`, the compound was classed as inactive.

For `N#Cc1c(N)nc(SCC(=O)NC2CCCCC2)c(C#N)c1-c1ccc(Cl)cc1`, the outcome was inactive.

As for `CCn1cc(C(=O)O)c(=O)c2cc(F)c(N3CCN(C(=S)NC(=O)c4cccc(C)c4)CC3)cc21`, the compound was classed as inactive.

Turning to `CN1/C(=C/C=N/NC(=O)c2ccc([N+](=O)[O-])cc2)C(C)(C)c2ccccc21`, the compound was called inactive.

On to `COc1cc(C)ccc1OCCCOc1ccccc1Br`, for which the result was inactive.

Turning to `Clc1ccc(OCCn2ccnc2)c(Br)c1`, the outcome was inactive.

As for `O=C(COc1ccc(Br)cc1Cl)NC(=O)NCc1ccccc1`, the compound was called inactive.

On to `CC(C)Oc1cccc(C(=O)NC(=S)Nc2ccccc2)c1`, for which the compound was called inactive.

Regarding `Cc1cc(C)c(NC(=S)NC(=O)c2ccc(-c3ccccc3)cc2)c(C)c1`, the compound was called inactive.

In the case of `Cn1cc(-c2nnnn2-c2cccc(C(F)(F)F)c2)c(C(F)(F)F)n1`, the compound was classed as inactive.

As to `Nc1cc(=O)[nH]c(=S)n1-c1cccc(C(F)(F)F)c1`, the compound was called inactive.

Consider `Cc1ccc(/C=C/c2nnc(-c3ccc(C)cc3)o2)cc1`, for which the outcome was inactive.

For the compound `O=C(CSc1ncn[nH]1)Nc1cccc2ccccc12`, the compound was called inactive.

For `COc1ccc(OC)c(NC(=O)c2ccccc2NS(=O)(=O)c2cccc3cccnc23)c1`, the outcome was inactive.

On to `COc1ccc(CCN2CC3=C(C2=O)C(c2ccccc2)NC(=O)N3C)cc1OC` (stereo unspecified), for which the outcome was inactive.

For the compound `Cc1ccc(C(=O)COC(=O)CNS(=O)(=O)c2ccccc2)cc1[N+](=O)[O-]`, the call was inactive.

In the case of `O=C(Cc1ccc(Cl)cc1)NNS(=O)(=O)c1ccc([N+](=O)[O-])cc1`, the call was inactive.

Take `O=C(N[C@H](CO)[C@H](O)c1ccc([N+](=O)[O-])cc1)C(Cl)Cl`: the outcome was inactive.

Consider `COc1ccc2nc(-c3ccccc3)cc(OC)c2c1`, for which the compound was called inactive.

As for `Cc1ccc(-c2n[nH]c(=S)n2/N=C/c2cc3c(cc2[N+](=O)[O-])OCO3)cc1`, the compound was called inactive.

`Cc1nc2ccccc2c(=O)n1/N=C/c1ccc(N(C)C)cc1`: the compound was classed as inactive.

For the compound `CN(C)c1ccc(/C=N/c2cc(-c3ccccc3)nn2-c2ccccc2)cc1`, the result was inactive.

Regarding `CO[C@@]1(NC(=O)C2SC(=C(C(N)=O)C(=O)O)S2)C(=O)N2C(C(=O)O)=C(CSc3nnnn3C)CS[C@@H]21` (stereo partly specified), the compound was classed as inactive.

With `CCCn1nnc(NC(=O)c2ccc(Br)o2)n1`, the compound was classed as inactive.

Consider `FC(F)(F)c1cc(C(F)(F)F)c2ccc(Oc3ccccc3)nc2n1`, for which the compound was classed as inactive.

`Cc1ccc(NS(=O)(=O)c2ccccc2)c2c1CC(C)(C)O2`: the compound was called inactive.

Turning to `O=C1N=c2ccccc2=C1c1[nH]c(=S)[nH]c1O`, the compound was called inactive.

For `Cc1ccc(Nc2nc(N)nc(CC#N)n2)cc1`, the call was inactive.

As for `C=CCn1c(SCC(=O)Nc2nnc(CC)s2)nnc1-c1cccnc1`, the outcome was inactive.

With `O=C(COC(=O)c1cn(-c2ccccc2)nc1-c1ccccc1)c1cccc([N+](=O)[O-])c1`, the compound was called inactive.

Turning to `c1ccc(CSc2snnc2-c2ccccc2)cc1`, the compound was called inactive.

`O=C(c1cn(-c2ccccc2)nc1-c1cccnc1)N1CCCCC1`: the call was inactive.
